# Assay outcomes: PubChem BioAssay, several laboratories
# Only some compounds are listed: those with a hit (about 3.2% of all), similar ones and a draw of the others.
# TcdB GH inh: TcdB glycohydrolase inhibition | TcdB glycohydrolase enzymatic assay, plate reader | AID 652162 | hit rate 0.24% among 350,000 | inhibition, % at 9.99 µM; in the data active = inhibition above about 10%
# PrPC surface inh: inhibitors of human cell surface prion protein PrPC; P04156; TR-FRET read-out; inhibition, % at 13.8 µM; hit rate 0.43% among 370,000; AID 720596; in the data active = inhibition above about 24%; also: 0% = median of the test wells and 100% = reference compound wells
# Y pestis TopoI: inhibitors of Yersinia pestis topoisomerase I | Y. pestis Topo-I cleavage product accumulation, plate reader | activity, % at 10 µM | hit rate 0.064% among 360,000; in the data active = activity above about 50%, passing the limit was not always enough
# Mtb FBA inh: Mtb fructose-bisphosphate aldolase inhibition | P9WQA3 | purified M. tuberculosis FBA, fluorescence read-out | inhibition, % at 1 µM | hit rate 2.3% among 360,000 | AID 588726; in the data active = inhibition above about 27%;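 also: 0% = vehicle and 100% = reference inhibitor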
# Target sequence (P9WQA3 whole entry, looked up): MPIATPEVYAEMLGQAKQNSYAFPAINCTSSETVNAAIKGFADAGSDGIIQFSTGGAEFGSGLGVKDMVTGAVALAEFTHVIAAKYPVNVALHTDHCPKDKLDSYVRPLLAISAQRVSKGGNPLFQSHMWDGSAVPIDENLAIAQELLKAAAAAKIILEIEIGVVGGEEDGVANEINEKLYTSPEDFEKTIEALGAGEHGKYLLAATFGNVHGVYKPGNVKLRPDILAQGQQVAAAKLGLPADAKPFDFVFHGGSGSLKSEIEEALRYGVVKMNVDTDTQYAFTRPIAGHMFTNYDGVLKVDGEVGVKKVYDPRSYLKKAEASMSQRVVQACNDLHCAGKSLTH
# GDH-TPI counter: counter-screen for M. tuberculosis FBA inhibitors: GDH-TPI coupled enzymes; AID 588335; GDH-TPI coupled enzyme counterscreen, NADH absorbance; inhibition, % at 4.8 µM; hit rate 1.2% among 360,000; in the data active = inhibition above about 30%;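 also: 0% = DMSO wells and 100% = wells lacking the enzyme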
# Active calls of the source: *; · = no result shown; + = active, no number.
SMILES,TcdB GH inh,PrPC surface inh,Y pestis TopoI,Mtb FBA inh,GDH-TPI counter
O=C(Nc1ccc(Cl)c(Cl)c1)c1ccc(Cn2cc(Cl)cn2)cc1,1,6,-10,1,5
CCOC(=O)c1cc(=O)n2c(nc3ccccc32)[nH]1,0,12,17,+,16
CCC(CC)C(=O)NCc1ccc2c(c1)cc(C)n2C,·,14,9,2,4
Cc1noc(/C=C/N(C)C)c1S(=O)(=O)N1CCCC(C(=O)NC(C)c2ccccc2)C1 (stereo unspecified),·,-1,-10,0,37*
Cn1nc(NC(=O)C(F)(F)F)c2ncc(-c3ccccc3)nc21,2,-13,-4,6,32*
C[C@@H]1CN([C@@H](C)CO)S(=O)(=O)c2ccc(C#C[C@@H](C)O)cc2O[C@@H]1CN(C)Cc1ccc(-c2ccccc2)cc1,-7,·,·,·,·
COc1ccc(/C=N/NC(=O)c2ccc(N(C)S(=O)(=O)c3ccccc3)cc2)cc1OC,·,-7,6,-2,22
O=C(O)c1ccccc1C(=O)NCc1ccc(F)cc1,·,5,17,1,4
COc1ccc(/C=N/NC(=O)CSCc2ccc([N+](=O)[O-])cc2)cc1OC,·,-7,-2,0,41*
Cc1ccc(-c2cc(C(=O)O)c3sc(N4CCCCC4)nc3n2)cc1,·,-2,-1,163*,14
O=C1C=C(c2ccc3[nH]ccc3c2)CCC1,2,-15,4,-2,35*
COc1ccc(NC(=O)CN2CCN(c3nc(-c4ccc(F)cc4)cs3)CC2)c(OC)c1,1,-6,54*,-2,3
COc1cccc(S(=O)(=O)N[C@@H]2CC[C@@H](CCn3cc(-c4ccccn4)nn3)O[C@@H]2CO)c1,0,·,·,·,·
COc1ccccc1-c1nc(C#N)c(NCCCn2ccnc2)o1,2,-4,-2,+,6
CCC1(C)Cc2ccccc2-c2nc(NCCCO)n(C)c(=O)c21 (stereo unspecified),4,-5,9,163*,-1
O=C(COC(=O)c1cc(-c2cccs2)nc2ccccc12)NCc1ccco1,·,13,-2,45*,8
N#Cc1c(N)n(CCNC(=O)c2cccs2)c2nc3ccccc3nc12,·,-4,1,+,9
C[C@H](CO)N1C[C@H](C)[C@@H](CN(C)C(=O)Nc2ccc3c(c2)OCO3)Oc2ccc(NC(=O)CCCCCC(=O)Nc3ccccc3N)cc2C1=O,0,·,·,·,·
C(=N\n1cnnc1)/c1ccc(N2CCOCC2)cc1,·,6,8,5,34*
COc1ccc(Cn2c(N)c(C#N)c3nc4ccccc4nc32)cc1OC,·,-15,-3,15,24
COc1ccc(NC(=O)N(C)C[C@H]2Oc3ccc(NS(C)(=O)=O)cc3CC(=O)N([C@H](C)CO)C[C@H]2C)cc1,1,·,·,·,·
NCC[C@@H]1CC[C@@H](NC(=O)C2CCC2)[C@H](CO)O1,-1,·,·,·,·
c1ccc(-c2ccc(-c3ccncn3)cc2)cc1,0,7,-13,117*,-2
CSc1cccc(NC(=S)NC(=O)CCc2ccccc2)c1,2,6,13,-1,1
Nc1cc(C(F)(F)F)ccc1C(=O)O,1,-3,-3,76*,9
SMILES,TcdB GH inh,PrPC surface inh,Y pestis TopoI,Mtb FBA inh,GDH-TPI counter
COc1ccc(-c2nc3ccccc3o2)cc1NC(=O)c1ccc(Br)o1,·,-4,14,4,-1
Cc1ccc(Nc2c(-c3ccc(N4CCOCC4)cc3)nc3ncccn23)cc1,1,7,-1,3,31*
CCOC(=O)N1CCN(C(=O)CCSc2ccc(C)cc2)CC1,·,-4,7,-6,8
CCCn1nnc(NC(=S)NC(=O)c2ccc(-c3ccc(Br)cc3)o2)n1,1,15,-13,4,35*
Cn1c(=O)c2cc(NC(=O)CCc3ccccc3)ccc2n1-c1ccccc1F,1,8,20,114*,13
CCCc1cc(=O)oc2c3c(cc(OCC(=O)N[C@@H](CSC)C(=O)O)c12)OC(C)(C)CC3,0,5,4,+,20
CCCNC(=O)N(C)C[C@H]1Oc2cc(-c3ccncc3)ccc2S(=O)(=O)N([C@@H](C)CO)C[C@H]1C,0,·,·,·,·
CN(C)c1ccc(C(=O)N/N=C/C23CC[C@@H](O)CC2(O)CC[C@@H]2[C@@H]3CCC3(C)C(C4=CC(=O)OC4)CCC23O)cc1 (stereo partly specified),0,6,11,1,45*
CC1Oc2ccccc2C=C1/C=N/NC(=O)[C@@H](C)NC(=O)OC(C)(C)C (stereo partly specified),0,-1,5,17,38*
CC1CN(C(=O)c2cc3c(=O)n4ccccc4nc3s2)CC(C)O1 (stereo unspecified),·,-19,-7,196*,34*
C[C@H]1CN([C@@H](C)CO)S(=O)(=O)c2ccc(-c3ccncc3)cc2O[C@@H]1CN(C)Cc1ccccc1,4,·,·,·,·
Cn1cc(C(=O)C(=O)N2CCCc3ccccc32)c2ccccc21,3,9,-8,0,14
NS(=O)(=O)c1ccc(N2N=C(c3ccc(Br)cc3)CC2c2ccc(F)cc2)cc1 (stereo unspecified),·,1,22,+,28
CCC(=O)N(C)C[C@H]1Oc2ncc(-c3ccccc3OC)cc2C(=O)N([C@@H](C)CO)C[C@H]1C,1,·,·,·,·
Cc1noc(C)c1NC(=O)N[C@H]1CC[C@H](CC(=O)NCc2ccc(Cl)c(Cl)c2)O[C@@H]1CO,-2,·,·,·,·
C[C@H]1CN([C@@H](C)CO)C(=O)Cc2cc(NC(=O)CCCCCC(=O)Nc3ccccc3N)ccc2O[C@H]1CN(C)S(=O)(=O)c1ccccc1,1,·,·,·,·
O=C1NC(Cc2ccccc2)c2nc3cc(F)c(F)cc3c(=O)n2-c2cc3ccccc3cc21 (stereo unspecified),1,6,-6,4,15
CCOc1ccc(NC(=O)CN2CCN(CC(=O)Nc3ccc4c(c3)OCCO4)CC2)cc1,·,-5,7,4,9
CCCNC(=O)N[C@@H]1CC[C@H](CC(=O)NC2CCCCC2)O[C@@H]1CO,0,·,·,·,·
CC=Cc1ccc2n(c1=O)C[C@H]1[C@H](CO)[C@@H](C(=O)NCC)N(C(=O)C3CCOCC3)[C@@H]21 (mixture of isomers),0,·,·,·,·
COCCCNC(=O)COc1cc2c(c3oc(=O)c(C)c(C)c13)CCC(C)(C)O2,1,-12,10,+,7
C[C@H]1CN([C@@H](C)CO)C(=O)c2cccc(NC(=O)Nc3ccc(C(F)(F)F)cc3)c2O[C@@H]1CN(C)C(=O)Nc1ccccc1,0,·,·,·,·
CSc1c(C#N)c(N)nc2sc(C(=O)c3ccccc3)c(N)c12,0,6,0,-2,46*
COCCCNc1nc2nonc2nc1N(C)CC1CCCN1C (stereo unspecified),2,-8,5,1,36*
O=C(O)c1cccc(CN2C(=O)S/C(=C/c3cccc([N+](=O)[O-])c3)C2=O)c1,-1,4,9,1,44*
C[C@@H]1CCCCO[C@@H](CN(C)Cc2ccccc2)[C@H](C)CN([C@@H](C)CO)C(=O)c2cc(NS(=O)(=O)c3cccs3)ccc2O1,0,·,·,·,·
O=C(O)c1cc(NN=Nc2cccc([N+](=O)[O-])c2)cc([N+](=O)[O-])c1,3,-22,-7,-2,24
